Experimental findings from publication PMC5540273 (PLoS ONE, 2017) are described below.

Usually Kd stands for the concentration at which binding is half-saturated. Low readings indicate higher affinity, high ones lower affinity.
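Also: kd values determined as follow-up on hits from a single-replicate KINOMEscan panel screen.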

For the experiment, the system named is EPHB6.
On to `COc1cc(Nc2nccc(N3CCC(NC(=O)C(C)c4ccc(Cl)cc4)C3)n2)cc(OC)c1OC` (centres unmarked) [GSK1379757], for which the dissociation constant Kd was 100 nM. Take `COc1cc(Nc2nccc(N3CCC(NC(=O)C4COc5ccccc5O4)C3)n2)cc(OC)c1OC` (centres unmarked) [GSK1379761]: binding was characterised by a dissociation constant (Kd) of 110 nM. The result for `Cl.c1ccc(Cn2cnc3cc(Nc4ncnc5ccccc45)ccc32)cc1` [GW272142] reads 510 nM; that for `Nc1nccc2scc(-c3ccc4c(c3)CCN4C(=O)Cc3ccccc3)c12` [GSK2576924], 340 nM; that for `C[C@@H]1CC[C@H](C(=O)NC2CCCCC2)CN1c1cc(-c2ccc3c(N)n[nH]c3c2)nc(N)n1` [GSK2291363], 49 nM.
